Assay results as given in PubChem BioAssay (EPA / NIEHS).
Several values for one entry are separate records, joined by “and”; a condition that tells them apart may be missing. Equal values may be shown once. Some compounds were tested as several samples or in several runs, with calls that do not always agree. Activity calls are given as the source filed them. Rule for the calls: active = hit-call score of the fitted dose curve at least 0.9, where 1 is the maximum; inactive = score below 0.9.

Assays:
[1] = ATG_E_Box_CIS: Attagene CIS-FACTORIAL HepG2 Assay for human Enhancer Box (E-box) (AID 2282936); details: HepG2 E-box cis-reporter transcription, actives raise or lower the signal
Procedure, shortened: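 In this cell-based setup, HepG2 cells bearing transfected promoter-driven reporter units were exposed to chemicals for 24 h; reporter transcripts were amplified, 6-FAM-labelled, cut with HpaI and sized by capillary electrophoresis.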

[2] = ATG_M_61_CIS: Attagene CIS-FACTORIAL HepG2 Assay for M61 Transcription Factor (Internal Marker) (AID 2282937); details: HepG2 Attagene CIS-FACTORIAL M61 internal marker reporter; actives raise or lower the signal
Procedure, shortened: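 This endpoint serves as an internal background control within a multiplexed HepG2 cis-reporter panel. Cells are exposed for 24 h; reporter mRNA is amplified, fluorescently labelled and sized by capillary electrophoresis, with DMSO as negative control.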

[3] = ATG_EGR_CIS: Attagene CIS-FACTORIAL HepG2 Assay for human Early Growth Response 1 (EGR1) (AID 2282938); details: HepG2 Attagene CIS-FACTORIAL EGR reporter mRNA; actives raise or lower the signal
Procedure, shortened: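 HepG2, transient MRTU transfection (cis promoters), 24 h compound. RNA → RT (oligo-dT) → PCR → 6-FAM labelling → HpaI cut → CE fluorescence. Bidirectional fit, DMSO baseline.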

[4] = ATG_M_19_CIS: Attagene CIS-FACTORIAL HepG2 Assay for M19 Transcription Factor (Internal Marker) (AID 2282939); details: HepG2 Attagene CIS-FACTORIAL M19 internal marker reporter; actives raise or lower the signal
Procedure, shortened: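 Signals come from fluorescence of labelled reporter-specific PCR fragments resolved by capillary electrophoresis, following 24 h treatment of HepG2 cells transfected with cis-promoter reporter units; activity was fitted in both directions relative to DMSO.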

[5] = ATG_ERE_CIS: Attagene CIS-FACTORIAL HepG2 Assay for Estrogen Response Element (ERE) (AID 2282940); details: HepG2 ERE cis-reporter, Attagene RNA transcript; actives raise or lower the signal
Procedure, shortened: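 Fluorescence of capillary-separated, FAM-labelled reporter cDNA fragments indicates reporter mRNA levels in HepG2 cells exposed to chemicals for 24 h. Transient transfection with cis-regulated units; data fitted in both directions against DMSO.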

[6] = ATG_Ets_CIS: Attagene CIS-FACTORIAL HepG2 Assay for human Erythroblast Transformation Specific (ETS) (AID 2282941); details: HepG2 ETS cis-reporter transcription, actives raise or lower the signal
Procedure, shortened: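 Cis-regulated reporter mRNA induction in HepG2 (transient transfection), 24 h exposure, RT-PCR plus capillary electrophoresis detection; DMSO serves as negative control and baseline.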

[7] = molecular target: Hepatocyte nuclear factor 3-beta (Homo sapiens) (UniProt Q9Y261); experiment: ATG_FoxA2_CIS: Attagene CIS-FACTORIAL HepG2 Assay for human Forkhead box A2 (FOXA2) (AID 2282942); details: HepG2 cis-reporter transcription factor activity, 24 h; actives raise or lower the signal
Procedure, shortened: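 Cells: HepG2, transient multiplex reporter transfection. Exposure 24 h. Detection: reporter-specific RT-PCR, fluorescent labelling, restriction digest, capillary electrophoresis. Analysis: bidirectional curve fit, DMSO as negative control.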

[8] = ATG_FoxO_CIS: Attagene CIS-FACTORIAL HepG2 Assay for human Forkhead box O (FoxO) (AID 2282943); details: HepG2 Attagene cis-reporter, FoxO element, mRNA; actives raise or lower the signal
Procedure, shortened: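 Read-out: fluorescence of 6-FAM-labelled reporter cDNA fragments resolved by capillary electrophoresis. Transiently transfected HepG2 cells were dosed for 24 h; activity fitted in both directions relative to DMSO controls.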

[9] = ATG_GATA_CIS: Attagene CIS-FACTORIAL HepG2 Assay for human GATA Binding Protein (AID 2282944); details: HepG2 GATA cis-element reporter, Attagene multiplex mRNA; actives raise or lower the signal
Procedure, shortened: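 After transfecting HepG2 cells with multiple cis-regulated reporter units, chemicals are dosed for 24 h; isolated RNA undergoes RT-PCR and fluorescent labeling before capillary electrophoresis, with activity expressed against DMSO.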

[10] = ATG_GLI_CIS: Attagene CIS-FACTORIAL HepG2 Assay for human Zinc Finger Protein GLI1 (AID 2282945); details: HepG2, Attagene cis-factorial reporter mRNA, GLI element; actives raise or lower the signal
Procedure, shortened: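 Transiently transfected HepG2 cells report endogenous transcription factor activity via cis-element-driven reporter units. After 24 h compound exposure, reporter mRNA was measured by RT-PCR with capillary electrophoresis; bidirectional fitting against DMSO baseline.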

Measured: AC50

Sequence of Hepatocyte nuclear factor 3-beta (Homo sapiens) (Q9Y261 whole entry, looked up): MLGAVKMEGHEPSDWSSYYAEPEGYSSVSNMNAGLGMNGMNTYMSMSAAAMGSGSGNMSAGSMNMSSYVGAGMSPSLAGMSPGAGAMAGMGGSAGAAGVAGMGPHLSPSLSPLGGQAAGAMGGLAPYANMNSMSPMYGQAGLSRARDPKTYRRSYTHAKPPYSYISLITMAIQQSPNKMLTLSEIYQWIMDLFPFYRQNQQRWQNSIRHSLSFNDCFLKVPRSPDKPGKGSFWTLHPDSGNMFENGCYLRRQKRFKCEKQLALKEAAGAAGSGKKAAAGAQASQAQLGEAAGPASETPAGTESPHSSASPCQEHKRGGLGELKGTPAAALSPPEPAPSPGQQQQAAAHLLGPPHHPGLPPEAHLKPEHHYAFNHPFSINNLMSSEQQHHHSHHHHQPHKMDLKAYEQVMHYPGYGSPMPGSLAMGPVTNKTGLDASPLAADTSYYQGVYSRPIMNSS

Clc1nc(Cl)nc(Cl)n1
inactive: all assays above

CC(Br)C(=O)O (stereo unspecified)
inactive: all assays above

C[C@H]1O[C@@H](O[C@H]2[C@@H](O)C[C@H](O[C@H]3[C@@H](O)C[C@H](O[C@H]4CC[C@@]5(C)[C@H](CC[C@@H]6[C@@H]5CC[C@]5(C)[C@@H](C7=CC(=O)OC7)CC[C@]65O)C4)O[C@@H]3C)O[C@@H]2C)C[C@H](O)[C@@H]1O
active: [3] 0.65 µM | [6] 0.0564 µM | [8] 0.472 µM | [9] 0.131 µM
inactive: all other assays above

CCN1CCC2(CC1)COc1cc3c(cc12)N(C(=O)c1ccc(-c2ccc(-c4nnc(C)o4)cc2C)cc1)CC3
inactive: all assays above

Cc1cc(Cl)ccc1O[C@H](C)C(=O)O
inactive: all assays above

COc1cc(-c2ccc(N)c(OC)c2)ccc1N
active: [1] 43.2 µM | [6] 100 µM
inactive: [1] | [2] | [6] | [7] | [8] | [9] | [10]

CCCCCCCCSC(=O)Oc1cc(Cl)nnc1-c1ccccc1
active: [6] 162 µM | [8] 141 µM | [9] 149 µM
inactive: all other assays above

CN(C)P(=O)(N(C)C)N(C)C
inactive: all assays above

O=P(O)(O)CN(CP(=O)(O)O)CP(=O)(O)O
inactive: all assays above

CC(C)(C)CC(C)(C)c1ccc(O)cc1
inactive: [1] | [2] | [3] | [4] | [6] | [7] | [8] | [9] | [10]
active: [1] 8.06 µM

[O-][Cl+2]([O-])O
inactive: all assays above

CCOP(=S)(OCC)SCCS(=O)(=O)CC
inactive: all assays above

N#CCCO
inactive: all assays above

Nc1cccc(Cl)c1
inactive: all assays above

Oc1cccc2cccnc12
inactive: [1] | [2] | [4] | [6] | [7] | [8] | [9] | [10]
active: [1] 69.2 µM

O=C(c1ccccc1)C(Cl)Cl
active: [1] 10.9 µM | [3] 26.6 µM | [8] 26.4 µM
inactive: all other assays above

Oc1c(I)cc(I)cc1I
active: [1] 4.99 µM | [3] 71.1 µM | [8] 100 µM | [10] 149 µM
inactive: all other assays above

O=C(O)C(F)(F)C(F)(F)C(F)(F)C(F)(F)C(F)(F)C(F)(F)C(F)(F)C(F)(F)C(F)(F)C(F)(F)F
active: [1] 54.5 µM | [2] 76.2 µM | [3] 24.7 µM and 14.8 µM | [9] 148 µM | [10] 174 µM
inactive: [1] | [2] | [6] | [7] | [9] | [10]

NC(=S)Nc1ccccc1
not listed: [5]
inactive: all other assays above

CCC[CH2][Sn]([CH2]CCC)([CH2]CCC)[O]C(=O)c1ccccc1
active: [5] 0.0334 µM
not listed: [8]
inactive: all other assays above

O=[N+]([O-])c1c(Cl)c(Cl)cc(Cl)c1Cl
not listed: [5]
inactive: all other assays above
